Of roughly 7,900 targets only a part is listed; those with a hit were picked by preference. About 0.6% of all pairs of compound and target were hits. A number with no mark means an inactive call.
These targets were tested with CN(C)CC(=O)Nc1ccc2[nH]c(=O)c3ccccc3c2c1 (assay: log2 fold change, soluble protein after heating vs DMSO (PISA); higher = thermal stabilisation; K562 cells, 10 uM, 30 min; active = over 0.2 and 3.5 SD of the protein, either way, in both replicates (recomputed)).
Outline: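 K562 cells at 2×10^6 cells/mL were given 10 μM compound for 30 min. Aliquots then went through 3 min of heating across 48°C-58°C, were pooled, and were extracted in PBS with 0.5% NP-40 at 4°C, and the supernatant after 21,000xg for 90 min was quantified by TMTpro 16plex LC-MS/MS with channel sums equalised. Thermal stability relative to control samples, from duplicates, is given as log2 fold change.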

UniProt P11586, sequence (P11586 whole entry, looked up): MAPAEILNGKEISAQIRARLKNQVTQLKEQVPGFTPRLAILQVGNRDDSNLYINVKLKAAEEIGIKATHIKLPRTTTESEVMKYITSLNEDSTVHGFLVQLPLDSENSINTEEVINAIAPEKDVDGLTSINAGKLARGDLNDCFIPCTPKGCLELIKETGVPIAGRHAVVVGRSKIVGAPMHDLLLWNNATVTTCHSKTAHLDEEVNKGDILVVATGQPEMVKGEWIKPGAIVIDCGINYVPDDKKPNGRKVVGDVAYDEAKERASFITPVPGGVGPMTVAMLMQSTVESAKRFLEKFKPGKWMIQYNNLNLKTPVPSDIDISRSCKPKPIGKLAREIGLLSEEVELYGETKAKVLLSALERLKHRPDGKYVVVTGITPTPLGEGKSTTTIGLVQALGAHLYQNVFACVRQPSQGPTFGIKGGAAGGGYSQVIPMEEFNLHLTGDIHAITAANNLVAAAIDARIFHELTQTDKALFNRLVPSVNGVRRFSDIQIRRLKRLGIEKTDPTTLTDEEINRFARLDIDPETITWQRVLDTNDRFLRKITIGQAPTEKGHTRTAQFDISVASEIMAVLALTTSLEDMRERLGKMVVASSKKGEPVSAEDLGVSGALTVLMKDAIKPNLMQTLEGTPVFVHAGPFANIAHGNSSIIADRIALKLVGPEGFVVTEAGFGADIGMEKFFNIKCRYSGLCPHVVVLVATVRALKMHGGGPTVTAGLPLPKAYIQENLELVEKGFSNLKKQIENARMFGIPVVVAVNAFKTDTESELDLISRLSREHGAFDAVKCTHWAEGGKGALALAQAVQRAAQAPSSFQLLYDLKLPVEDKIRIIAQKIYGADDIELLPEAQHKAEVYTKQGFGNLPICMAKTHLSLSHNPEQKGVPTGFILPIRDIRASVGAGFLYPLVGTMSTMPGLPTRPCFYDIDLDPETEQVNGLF
UniProt Q9ULX3, sequence (Q9ULX3 whole entry, looked up): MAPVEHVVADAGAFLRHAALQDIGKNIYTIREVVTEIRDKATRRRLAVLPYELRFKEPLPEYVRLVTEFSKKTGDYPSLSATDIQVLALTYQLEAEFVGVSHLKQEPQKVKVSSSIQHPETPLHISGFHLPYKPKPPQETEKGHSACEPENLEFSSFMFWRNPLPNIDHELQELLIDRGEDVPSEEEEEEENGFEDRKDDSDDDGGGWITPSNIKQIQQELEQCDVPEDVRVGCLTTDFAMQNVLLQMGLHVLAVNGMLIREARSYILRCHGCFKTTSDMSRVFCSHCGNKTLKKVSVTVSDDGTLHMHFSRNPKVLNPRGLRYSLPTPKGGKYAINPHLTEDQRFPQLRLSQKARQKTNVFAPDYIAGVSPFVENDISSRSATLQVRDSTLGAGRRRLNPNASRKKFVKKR
UniProt Q96IV0, sequence (Q96IV0 whole entry, looked up): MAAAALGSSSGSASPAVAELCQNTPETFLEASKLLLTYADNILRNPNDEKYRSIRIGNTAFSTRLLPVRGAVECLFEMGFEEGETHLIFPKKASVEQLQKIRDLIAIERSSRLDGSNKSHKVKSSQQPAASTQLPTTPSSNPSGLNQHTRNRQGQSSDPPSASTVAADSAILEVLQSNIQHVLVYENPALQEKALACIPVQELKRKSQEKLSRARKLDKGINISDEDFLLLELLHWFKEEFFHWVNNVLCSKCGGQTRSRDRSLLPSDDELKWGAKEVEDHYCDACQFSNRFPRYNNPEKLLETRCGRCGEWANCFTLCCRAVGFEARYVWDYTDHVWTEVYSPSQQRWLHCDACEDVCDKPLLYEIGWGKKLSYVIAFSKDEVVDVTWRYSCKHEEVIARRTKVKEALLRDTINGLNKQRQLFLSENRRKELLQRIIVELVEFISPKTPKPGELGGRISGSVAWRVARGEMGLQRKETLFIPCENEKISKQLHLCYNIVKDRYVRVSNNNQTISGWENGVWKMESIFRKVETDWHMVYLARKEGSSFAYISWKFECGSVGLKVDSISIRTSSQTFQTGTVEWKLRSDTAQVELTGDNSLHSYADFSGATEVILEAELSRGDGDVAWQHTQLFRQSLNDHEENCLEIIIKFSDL
UniProt O15460, sequence (O15460 whole entry, looked up): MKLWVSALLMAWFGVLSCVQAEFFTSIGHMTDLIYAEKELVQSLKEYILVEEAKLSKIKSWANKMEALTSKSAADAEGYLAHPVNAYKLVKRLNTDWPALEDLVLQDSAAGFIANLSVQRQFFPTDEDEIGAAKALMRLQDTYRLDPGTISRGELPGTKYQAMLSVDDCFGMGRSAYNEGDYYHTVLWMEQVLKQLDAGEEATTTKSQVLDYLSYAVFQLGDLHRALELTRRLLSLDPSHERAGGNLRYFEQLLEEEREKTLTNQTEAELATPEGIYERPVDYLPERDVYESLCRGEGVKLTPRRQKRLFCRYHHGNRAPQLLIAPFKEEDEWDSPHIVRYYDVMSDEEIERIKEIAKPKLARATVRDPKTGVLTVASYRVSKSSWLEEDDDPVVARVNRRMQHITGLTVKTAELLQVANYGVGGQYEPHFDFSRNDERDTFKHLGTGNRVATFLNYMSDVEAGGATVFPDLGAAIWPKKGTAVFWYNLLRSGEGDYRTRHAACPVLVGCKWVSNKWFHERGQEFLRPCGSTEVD
UniProt P00846, sequence (P00846 whole entry, looked up): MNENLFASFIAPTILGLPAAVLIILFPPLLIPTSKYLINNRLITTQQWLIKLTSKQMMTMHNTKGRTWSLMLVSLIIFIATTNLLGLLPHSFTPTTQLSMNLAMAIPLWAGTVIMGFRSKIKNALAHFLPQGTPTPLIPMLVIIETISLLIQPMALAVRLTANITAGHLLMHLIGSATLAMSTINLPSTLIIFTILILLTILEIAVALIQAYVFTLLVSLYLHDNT
UniProt Q96RE7, sequence (Q96RE7 whole entry, looked up): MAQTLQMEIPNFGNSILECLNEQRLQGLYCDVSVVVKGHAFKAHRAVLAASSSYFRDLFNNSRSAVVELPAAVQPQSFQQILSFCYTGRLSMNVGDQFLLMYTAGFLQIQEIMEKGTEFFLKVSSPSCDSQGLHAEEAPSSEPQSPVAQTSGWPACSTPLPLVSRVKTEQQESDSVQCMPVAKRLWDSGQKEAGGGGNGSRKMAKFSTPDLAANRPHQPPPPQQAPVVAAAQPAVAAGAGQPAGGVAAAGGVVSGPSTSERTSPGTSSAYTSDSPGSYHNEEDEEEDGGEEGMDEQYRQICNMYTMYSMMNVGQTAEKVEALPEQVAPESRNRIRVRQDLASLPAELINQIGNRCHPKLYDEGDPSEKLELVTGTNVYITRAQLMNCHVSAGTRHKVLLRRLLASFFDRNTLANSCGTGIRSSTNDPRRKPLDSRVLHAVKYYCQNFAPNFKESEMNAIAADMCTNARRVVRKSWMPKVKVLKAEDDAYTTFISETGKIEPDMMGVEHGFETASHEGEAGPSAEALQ
UniProt O43809, sequence (O43809 whole entry, looked up): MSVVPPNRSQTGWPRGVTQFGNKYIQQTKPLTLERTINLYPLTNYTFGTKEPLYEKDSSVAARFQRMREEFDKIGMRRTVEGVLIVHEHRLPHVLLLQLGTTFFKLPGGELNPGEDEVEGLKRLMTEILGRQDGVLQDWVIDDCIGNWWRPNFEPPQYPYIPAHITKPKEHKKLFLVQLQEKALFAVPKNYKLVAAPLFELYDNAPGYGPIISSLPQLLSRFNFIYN
UniProt P15559, sequence (P15559 whole entry, looked up): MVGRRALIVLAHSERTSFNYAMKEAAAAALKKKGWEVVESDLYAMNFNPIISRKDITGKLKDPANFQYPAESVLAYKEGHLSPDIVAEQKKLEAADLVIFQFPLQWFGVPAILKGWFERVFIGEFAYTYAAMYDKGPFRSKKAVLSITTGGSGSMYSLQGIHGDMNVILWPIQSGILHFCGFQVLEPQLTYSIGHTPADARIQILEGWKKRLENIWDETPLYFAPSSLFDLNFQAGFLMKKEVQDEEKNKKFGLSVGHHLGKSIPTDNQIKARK
UniProt P49914, sequence (P49914 whole entry, looked up): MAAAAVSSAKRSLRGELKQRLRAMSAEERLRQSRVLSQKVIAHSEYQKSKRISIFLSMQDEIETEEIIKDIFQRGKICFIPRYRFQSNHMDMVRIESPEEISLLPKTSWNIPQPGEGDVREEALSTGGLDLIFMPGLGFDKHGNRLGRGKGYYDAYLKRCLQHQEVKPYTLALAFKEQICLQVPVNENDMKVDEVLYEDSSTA
UniProt Q9UI09, sequence (Q9UI09 whole entry, looked up): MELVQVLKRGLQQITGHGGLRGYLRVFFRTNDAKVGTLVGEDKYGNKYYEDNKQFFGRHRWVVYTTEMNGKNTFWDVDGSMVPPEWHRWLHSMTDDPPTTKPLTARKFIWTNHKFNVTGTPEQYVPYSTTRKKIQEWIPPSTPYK
UniProt Q9BW27, sequence (Q9BW27 whole entry, looked up): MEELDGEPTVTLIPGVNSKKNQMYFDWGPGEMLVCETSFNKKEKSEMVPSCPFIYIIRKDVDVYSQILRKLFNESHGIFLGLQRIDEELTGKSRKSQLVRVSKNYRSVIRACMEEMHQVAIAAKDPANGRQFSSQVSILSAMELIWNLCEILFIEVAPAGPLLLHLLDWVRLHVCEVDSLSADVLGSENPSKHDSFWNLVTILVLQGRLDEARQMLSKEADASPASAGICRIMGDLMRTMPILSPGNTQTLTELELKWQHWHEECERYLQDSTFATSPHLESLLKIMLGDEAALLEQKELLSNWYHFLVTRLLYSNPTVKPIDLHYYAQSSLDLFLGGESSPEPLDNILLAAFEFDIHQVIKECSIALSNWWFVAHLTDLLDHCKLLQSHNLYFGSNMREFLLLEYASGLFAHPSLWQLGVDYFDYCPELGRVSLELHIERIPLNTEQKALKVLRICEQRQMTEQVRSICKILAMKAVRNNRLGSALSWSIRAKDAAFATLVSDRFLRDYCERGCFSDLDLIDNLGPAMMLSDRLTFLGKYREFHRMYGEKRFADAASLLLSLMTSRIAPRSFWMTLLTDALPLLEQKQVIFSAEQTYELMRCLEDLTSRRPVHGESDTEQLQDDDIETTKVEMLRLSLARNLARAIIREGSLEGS

Target	log2 fold change
NOB1 (UniProt Q9ULX3)	-0.011
MRPS25 (UniProt P82663)	-0.056
NACC1 (UniProt Q96RE7)	0.033
NEMP1 (UniProt O14524)	-0.003
MTHFD1 (UniProt P11586)	0.051
OXSM (UniProt Q9NWU1)	-0.005
MT-ATP6 (UniProt P00846)	-0.095
OTUD4 (UniProt Q01804)	0.011
MRPL50 (UniProt Q8N5N7)	0.037
NFATC2 (UniProt Q13469)	0.065
NUP205 (UniProt Q92621)	0.032
MRPS24 (UniProt Q96EL2)	0
MINK1 (UniProt Q8N4C8)	-0.035
NUP85 (UniProt Q9BW27)	-0.004
NOP56 (UniProt O00567)	-0.208
P4HA2 (UniProt O15460)	-0.036
NCAPH (UniProt Q15003)	0.043
MRPS15 (UniProt P82914)	-0.01
NA, A0A096LPI6	-0.002
NQO1 (UniProt P15559)	-0.005

Target	log2 fold change
NIBAN1 (UniProt Q9BZQ8)	0.022
MPHOSPH10 (UniProt O00566)	-0.012
NCAPD2 (UniProt Q15021)	0.075
NFATC2IP (UniProt Q8NCF5)	0.048
NARS2 (UniProt Q96I59)	0.001
NMT2 (UniProt O60551)	-0.013
MTHFS (UniProt P49914)	0.034
NUCKS1 (UniProt Q9H1E3)	-0.073
MYH11 isoform 2 (UniProt P35749)	0.019
NUP160 (UniProt Q12769)	0.007
NDUFA12 (UniProt Q9UI09)	0.119
NUDT21 (UniProt O43809)	-0.041
NCOA7 (UniProt Q8NI08)	-0.002
MON2 isoform 5 (UniProt Q7Z3U7)	0.031
NMRAL1 (UniProt Q9HBL8)	0.122
NMNAT1 (UniProt Q9HAN9)	-0.092
MND1 (UniProt Q9BWT6)	-0.015
NUDT16 (UniProt Q96DE0)	-0.011
NGLY1 (UniProt Q96IV0)	0.055
